The structures appear in SMILES notation. Several values for one entry are separate records, joined by “and”; a condition that tells them apart may be missing. Identical values can stand only once. This is part of a sample that, as a whole, favours compounds with a hit. Of some 83,000 tested, about 20% had one in any assay.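 96-well plates, one dose, 48 hours. Percent growth reported; active if below 10.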 Activity calls are given as the source filed them.

The test system of this assay is MDA-MB-468 breast. Put plainly: NCI-60 one-dose screen, 48 h (100 = growth as untreated, 0 = no growth, -100 = all killed). Conditions: 10 µM unless noted.
In the case of `CCN(CC)CCOc1ccc(-c2nc3cc(Cl)ccc3s2)cc1`, the growth was -17% (active). With `O=C1C=C[C@]2(C[C@@H](c3cccc(C(F)(F)F)c3)O[C@@H](c3cccc(C(F)(F)F)c3)O2)O1`, the growth was -48.8% (active).

On to `COC(=O)c1cc(-c2ccc(C)cc2)n(C(=O)CSc2nc3sc(C(N)=O)c(C)c3c(=O)n2Cc2ccccc2)n1`, for which the growth is 107% (inactive).

Consider `O=c1sn(-c2cccc3ccccc23)c(=O)n1Cc1ccccc1`, for which the growth is 106% (inactive). Turning to `CC/C(Cc1ccccc1)=C(/c1ccc(O)cc1)c1ccc(OCCN2CCCC2)cc1`, the growth was -82.1% (active). Then `Cc1ccccc1NC(=O)Cc1csc2[n+]1C(=O)/C(=C/c1ccc([N+](=O)[O-])cc1)S2`, with 116% (inactive); and `C/C1=C\CC[C@@]2(C)O[C@H]2[C@H]2OC(=O)C(CN3CCN(CC4C(=O)O[C@H]5[C@H]4CC/C(C)=C/CC[C@@]4(C)O[C@@H]54)CC3)[C@@H]2CC1` (stereo not given in full), with 46.1% (inactive); and `COc1ccc(N2CCC(=O)NC2=S)cc1`, with 100% (inactive).

Consider `COc1ccc(C(=O)Cn2cnc3c(Nc4cc(C(=O)Nc5ccc(N6CCN(CCO)CC6)cc5)ccc4C)ncnc32)cc1`, for which the growth is 114% (inactive). For `COCCNC(=O)c1ccc(-c2nc3ccc4[nH]ncc4c3c3c2CCCC3)cc1` the value was 4.81% (active); for `CS(=O)(=O)Nc1ccc(-c2nn(-c3ccc(S(C)(=O)=O)cc3)cc2/C=C/C(=O)c2ccc(NC(=O)CO[N+](=O)[O-])cc2)cc1`, 95% (inactive). For `Fc1ccc(-c2nnc(/C=C/c3cn(-c4ccccc4)nc3-c3ccccc3)o2)cc1` the value was 103% (inactive); for `CC(C)CNCC(=O)Nc1ccc(Cc2ccc(NC(=O)CNCC(C)C)cc2)cc1`, 79.5% (inactive). For `Cn1c(=O)c2nc(/C=C/c3ccccc3)c(=O)[nH]c2n(C)c1=S` the value was 103% (inactive); for `COc1ccc2c(c1)c(CC(=O)[Se]CC#N)c(C)n2C(=O)c1ccc(Cl)cc1`, -43.2% (active).

As for `O=c1c2cc(-c3ccc(F)cc3F)ccc2n(O)c(=O)n1-c1cccc(C(F)(F)F)c1`, the growth was -0.858% (active).

Take `O=C1C=Cc2ncccc2C1=O`: the growth is 64.5% (inactive). Then `O=C1C(=O)N(CCCCn2cc(CO)nn2)c2ccccc21`, with 98.6% (inactive); and `CCN1C(=O)N(CC)C2C1NN=c1s/c(=C\c3ccc[nH]3)c(=O)n12` (stereo not given), with 5.56% (active); and `COC(=O)c1c2c(c(C)[n+]([O-])c1C)C(=O)C(NCc1ccc(F)c(Cl)c1)=CC2=O`, with -18% (active). As to `C=C1CCC2(C#N)[C@H]3[C@H](CC[C@@H]2C)[C@@H](C)C[C@@H](CC(C)(C)NC(=O)CN2CCC2=O)[C@H]13` (stereo not given in full), the growth was 58% (inactive). Then `CCSc1oc(C)nc1[P+](c1ccccc1)(c1ccccc1)c1ccccc1`, with -20.3% (active); and `N#CC1c2ccccc2C=CN1C(=O)c1ccccc1` (stereo not given), with 108% (inactive) and 96.5% (inactive).

Take `O=C1CNC(c2ccccc2)C(c2ccccc2)N1` (stereo not given): the growth is 93.1% (inactive). For `O=[N+]([O-])c1ccc(N/N=C/c2c(O)ccc3ccccc23)nc1` the value was 36.9% (inactive); for `Nc1ccc(S(=O)(=O)c2ccc(Cl)cc2)cc1`, 91.7% (inactive); for `Clc1cc(Cl)c(OCC#CI)cc1Cl`, -26% (active). Then `CCOC(=O)[C@@H]1[C@H](c2ccccc2)[C@H]([N+](=O)[O-])[C@H](c2cn(-c3ccccc3)nc2C)N1Cc1ccccc1`, with 82.9% (inactive); and `COc1ccc(OC)c(Nc2nnc(-c3cc(OC)c(OC)c(OC)c3)o2)c1`, with 92% (inactive). With `NCCn1cc(-c2nc(-c3c[nH]c4ncccc34)cs2)c2cc(F)ccc21`, the growth is 64.9% (inactive).

Turning to `O=C(Nc1ccc(Oc2ccc(F)cc2)c(Cl)c1)c1cccnn1`, the growth is 39.3% (inactive). Then `O=C1CSC(c2c(Cl)cccc2Cl)N1c1nc(Cl)cc(=O)[nH]1` (stereo not given), with 117% (inactive); and `O=C(O)c1cn(C2CC2)c2cc(N3CCN(Cc4c(O)ccc5ccccc45)CC3)c(F)cc2c1=O`, with 35.1% (inactive); and `N#CCCCCCn1c2ccccc2c2c3c(c4c5ccccc5n(CCCCCC#N)c4c21)C(=O)N(O)C3=O`, with 87.8% (inactive).

As to `COc1ccc(-c2nc(-c3ccccn3)c(-c3ccccn3)n2CC(C)C)cc1OC1CCCC1`, the growth is -10.7% (active). For `CC(C)=CCc1c(O)c(CC=C(C)C)c2c(c1O)C(=O)C1=C[C@@H]3C[C@H]4C(C)(C)O[C@@](C/C=C(\C)C(=O)O)(C3=O)[C@@]14O2` the value was -45.1% (active). For `Cc1cc(=O)c2cc3nc(-c4cccnc4)oc3c(Br)c2o1` the value was 96.4% (inactive); for `Cn1c2ccccc2c2nnc(NCCCCO)nc21`, 95.8% (inactive).

Consider `O=C(Nc1ncc(Cc2ccc(Cl)c(C(F)(F)F)c2)s1)c1ccc2nnsc2c1`, for which the growth was 26.3% (inactive). For `CCC(=O)Nc1ccc(-c2nc(-c3cccc(O)c3)c(-c3ccnc(Br)c3)[nH]2)cc1` the value was 30.5% (inactive).

Source of the values: PubChem BioAssay (NCI).
